According to PubChem BioAssay (NCATS):
Inconclusive results are not listed. Activity calls are given as the source filed them. The call rests on the fitted dose curve; in most records, active means well fitted inhibition curve with a large enough effect; inconclusive means small, poorly fitted or top-dose-only effect; inactive means no such curve, though single readings can be large or run the other way.

Experiment: BET inhibitor-based combinations targeting novel dependencies in MECOM-rearranged (r) AML: MV-4-11 cell line (AID 2202233); further: nearly all actives have a fitted effect of over 45% in size;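 on viability, % of control: plate controls were DMSO for no effect and blank wells for full effect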
Conditions: MV-4-11 AML viability, CellTiter-Glo luminescence, 48 h; series mostly up to 46 µM
Excerpt: Ecotropic viral insertion site 1 (EVI1) is located on chromosome 3q26.2 as part of the MECOM (MDS and EVI1 complex) locus. Under normal hematopoiesis, EVI1 is a regulator of hematopoietic stem cell maintenance and self-renewal and EVI1 levels decrease as the cells differentiate. In approximately 5-10% of de novo acute myeloid leukemia (AML) EVI1 is aberrantly expressed, including Chromosomal inv(3)(q21;q26.2) or t(3;3)(q21;q26.2) alterations (MECOM-r) that account for about 50% of AML with EVI1 overexpression 31. AMLs with high levels of EVI1 have a poor prognosis and an overall survival time averaging between 10-14 months. EVI1 overexpression confers resistance in leukemia cells, highlighting the need to develop new targeted therapies for EVI1 overexpressing AMLs. Here, we performed an unbiased chemical drug screening by evaluating the single agent activity of a collection of 2,480 oncology-focused, approved and investigational drugs (NCATS Mechanism Interrogation Plates, MIPE v5.0) against a panel of seven AML cell lines. These included four MECOM-r cell-lines (AML-191, AML-194, UCSD-AML1 and HNT-34) and three non-MECOM-r AMLs (MV4-11, OCI-AML3 and SET-2). Exploiting the mechanistic redundancy built in the library, we identified target-level sensitivities in MECOM-r AML cells and relative activity as compared to other AML subtypes.
A collection of 2480 mechanistically annotated dugs (MIPE v5.0) was used to screen four 3q26.2 rearranged AML cell lines and three non-3q26.2 rearranged AML cell lines. This library purposely exploits redundancy by including multiple inhibitors of key onco-targets, while simultaneously encompassing mechanistic diversity, targeting more than 800 distinct mechanisms of action. Briefly, cells were seeded in 5 uL of growth media using a Multidrop Combi dispenser into 1536 well white polystyrene tissue culture treated plates (Corning) at a density of 500cells/well. For each cell-line, for each of the 2480 drugs in MIPE v5.0 library, an 11-point dose curve was generated via a 1536 pin-tool. Plates were incubated for 48 hr at standard incubator conditions, covered by a stainless steel gasketed lid to prevent evaporation. Cell viability was determined by luminescence based, Cell Titer Glo assay (Promega). In detail, 3 uL of Cell Titer Glo were added to each well and plates were incubated at room temperature for 15 min with a stainless-steel lid in place. Luminescence readings were taken using a Viewlux (PerkinElmer) with a 2 s exposure time per plate. Compound dose-response curves were normalized to DMSO and empty well controls on each plate. Quantitative drug activity data from dose-response curves was determined utilizing area Under the Curve (AUC) and Z-transformed AUC (Z-AUC, a mean-centering transformation applied to each individual cell-line screened).
Potency means the concentration at half of the fitted maximal effect.

SMILES	Potency	viability, % of control
CCOC(=O)[C@H](CCc1ccccc1)N[C@@H](C)C(=O)N1[C@H](C(=O)O)C[C@@H]2CCC[C@@H]21	inactive	
Cn1c(CNc2ccc(C(=N)N)cc2)nc2cc(C(=O)N(CCC(=O)O)c3ccccn3)ccc21		133% [at 0.315 µM] (inactive)
COc1cc2c(Nc3ccc(Br)cc3F)ncnc2cc1OCC1CCN(C)CC1	3320 nM (active)	
COc1cc(N2CCN(C)CC2)ccc1Nc1nccc(-c2cn(C)c3cnccc23)n1	372 nM (active)	
CC(=O)O[C@H]1C[C@@H]2CC[C@@H]3[C@H](CC[C@@]4(C)[C@H]3C[C@H]([N+]3(C)CCCCC3)[C@@H]4OC(C)=O)[C@@]2(C)C[C@@H]1N1CCCCC1	inactive	
Cc1nc2ccc(-n3ncc(C(=O)c4cc5ccccc5[nH]4)c3N)cc2[nH]1	6610 nM (active)	
NCc1c[nH]c(=S)n1[C@H]1CCc2c(F)cc(F)cc2C1	inactive	
COc1cccc2cc(-c3nc(C4CCC(C(=O)O)CC4)n4ncnc(N)c34)[nH]c12 (stereo not given)	833 nM (active)	
COc1cc(C(=O)NC2CCN(C)CC2)ccc1Nc1ncc2c(n1)N(C1CCCC1)CCC(=O)N2C(C)C	6610 nM (active)	
CNCc1ccc(-c2[nH]c3cc(F)cc4c3c2CCNC4=O)cc1	11800 nM (active)	
Nc1ccccc1NC(=O)c1ccc(CNc2nccc(-c3cccnc3)n2)cc1	662 nM (active)	
NS(=O)(=O)c1cc2c(cc1Cl)NCNS2(=O)=O	inactive	
C[C@H](NC(=O)Cc1cc(F)cc(F)c1)C(=O)N[C@@H]1C(=O)N(C)c2ccccc2-c2ccccc21	inactive	
CC(=O)O[C@H]1C[C@@H]2CC[C@H]3[C@H]4C[C@H]([N+]5(C)CCCCC5)[C@@H](OC(C)=O)[C@@]4(C)CC[C@@H]3[C@@]2(C)C[C@H]1[N+]1(C)CCCCC1	inactive	
Cc1cc2c(C(C)C)c(O)c(O)c(C=O)c2c(O)c1-c1c(C)cc2c(C(C)C)c(O)c(O)c(C=O)c2c1O	9340 nM (active)	
Cc1ccc(S(=O)(=O)N[C@@H](Cc2ccccc2)C(=O)CCl)cc1	13200 nM (active)	
NS(=O)(=O)OC[C@@H]1C[C@@H](n2ccc3c(N[C@H]4CCc5ccccc54)ncnc32)C[C@@H]1O	209 nM (active)	
CC(C)n1nc(-c2ccc3oc(N)nc3c2)c2c(N)ncnc21	37.2 nM (active)	
COC(=O)C1=C(C)NC(C)=C(C(=O)OCCN2CCN(C(c3ccccc3)c3ccccc3)CC2)C1c1cccc([N+](=O)[O-])c1 (stereo not given)	18600 nM (active)	
CN1C(=O)c2sccc2N(C)c2nc(Nc3ccc(S(N)(=O)=O)cc3)ncc21	1050 nM (active)	

SMILES	Potency	viability, % of control
CC12CC3CC(C)(C1)CC(N)(C3)C2	inactive	
CC(C)(F)C[C@H](N[C@@H](c1ccc(-c2ccc(S(C)(=O)=O)cc2)cc1)C(F)(F)F)C(=O)NC1(C#N)CC1	4680 nM (active)	
CC(C)c1cnn2c(NCc3ccccc3)cc(N[C@@H](CO)[C@H](O)CO)nc12	372 nM (active)	
COCCOc1nc(-c2ccc(Cl)c(Cl)c2)n(-c2ccc(NC(=O)CCl)cc2)n1	5250 nM (active)	
O=C1Nc2ccc(I)cc2/C1=C/c1cc(Br)c(O)c(Br)c1	inactive	
CC(C)Cc1ccc(C(C)C(=O)O)cc1 (stereo not given)	inactive	
CCC(CC)CC1(C(=O)Nc2ccccc2SC(=O)C(C)C)CCCCC1	inactive	
CNC(=O)c1ccc(N2C(=S)N(c3cnc(C#N)c(C(F)(F)F)c3)C(=O)C23CCC3)cc1F	inactive	
COc1ccc(-c2c(-c3ccc(O)cc3O)n[nH]c2C)cc1	inactive	
NCCCC(O)(P(=O)(O)O)P(=O)(O)O	inactive	
Cc1cn(-c2cc(NC(=O)c3ccc(C)c(Nc4nccc(-c5cccnc5)n4)c3)cc(C(F)(F)F)c2)cn1	1860 nM (active)	
Nc1nc(Cl)nc2c1ncn2[C@@H]1O[C@H](CO)[C@@H](O)[C@@H]1F	209 nM (active)	
CC(C)c1nn(-c2c(Cl)cccc2Cl)c2nc(Cc3ccc(OCCO)cc3)[nH]c(=O)c12	41.7 nM (active)	
N#CC1(c2ccc(NC(=O)c3cccnc3NCc3ccncc3)cc2)CCCC1	14800 nM (active)	
O=C(c1ccc(OCCN2CCCCC2)cc1)c1c(-c2ccc(O)cc2)sc2cc(O)ccc12	18600 nM (active)	
COc1ccc2c3n(c(=NC(=O)c4cccnc4)nc2c1OC)CCN3	148 nM (active)	
CCOc1ccc(Nc2nc(-c3c(C)nc4ccccn34)cs2)cc1	105 nM (active)	
COC(=O)Nc1cc(Nc2cc(NC3CC3)c3ncc(C#N)n3n2)c(Cl)c(N2CCN(C)CC2)c1	833 nM (active)	
N#Cc1c(NC(=O)c2cccc3ccccc23)sc2c1CCCC2	372 nM (active)	
Cc1cnc(CNC(=O)c2c(=O)c3ccc(N4CCCN(C)CC4)nc3n3c2sc2ccccc23)cn1	1080 nM (active)	
